According to the supplement of paper PMC10849652:
The full data set covers some 7,900 targets. This sample favours those with a hit. About 0.6% of all pairs of compound and target were hits. A number with no mark means an inactive call.

Experiments:
Assay in all cases: log2 fold change, soluble protein after heating vs DMSO (PISA); higher = thermal stabilisation; K562 cells, 10 uM, 30 min; active = over 0.2 and 3.5 SD of the protein, either way, in both replicates (recomputed)
[1] = compound: CC1=C(C=C(C=C1)NC(=O)C2=CC(=CC=C2)C(C)(C)C#N)NC3=CC4=C(C=C3)N=CN(C4=O)C
Procedure, shortened: (§1)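 For each measurement, 10 μM compound was applied for 30 min to K562 cells at 2×10^6 cells/mL. Aliquots were heated for 3 min across 48°C-58°C, pooled, and extracted in PBS with 0.5% NP-40 at 4°C; the supernatant after 21,000xg for 90 min was soluble protein. This was quantified by TMTpro 16plex LC-MS/MS with channel sums equalised, and thermal stability was reported relative to control samples from duplicates, on a log2 fold-change scale.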

[2] = compound: CC1=C(C=C(C=C1)NC(=O)C2=CC(=CC=C2)N(C)C)NC(=O)C3=CC=C(C=C3)O
Procedure, shortened: as §1

[3] = compound: CC1=CC=C(C=C1)SC2=C3C=C(SC3=CN=C2)C(=O)N
Procedure, shortened: as §1

[4] = compound: CC1=NC(=CC=C1)C2=C(N=C(N2)C(C)(C)C)C3=CC4=NC=CN=C4C=C3
Procedure, shortened: as §1

Nexturastat A = compound: CCCCN(Cc1ccc(C(=O)NO)cc1)C(=O)Nc1ccccc1 [Nexturastat A]
Procedure, shortened: as §1

vemurafenib = compound: CCCS(=O)(=O)Nc1ccc(F)c(C(=O)c2c[nH]c3ncc(-c4ccc(Cl)cc4)cc23)c1F [vemurafenib]
Procedure, shortened: as §1

[5] = compound: CCCS(=O)(=O)Nc1ccc(F)c(C(=O)c2c[nH]c3ncc(Cl)cc23)c1F
Procedure, shortened: as §1

[6] = compound: CCCc1cc(C)[nH]c(=O)c1CNC(=O)c1cc(-c2ccnc(N3CCN(C)CC3)c2)cc2c1cnn2C(C)C
Procedure, shortened: as §1

givinostat = compound: CCN(CC)Cc1ccc2cc(COC(=O)Nc3ccc(C(=O)NO)cc3)ccc2c1 [givinostat]
Procedure, shortened: as §1

barasertib = compound: CCN(CCCOc1ccc2c(Nc3cc(CC(=O)Nc4cccc(F)c4)[nH]n3)ncnc2c1)CCOP(=O)(O)O [barasertib]
Procedure, shortened: as §1

UniProt Q8NEW0, sequence (Q8NEW0 whole entry, looked up): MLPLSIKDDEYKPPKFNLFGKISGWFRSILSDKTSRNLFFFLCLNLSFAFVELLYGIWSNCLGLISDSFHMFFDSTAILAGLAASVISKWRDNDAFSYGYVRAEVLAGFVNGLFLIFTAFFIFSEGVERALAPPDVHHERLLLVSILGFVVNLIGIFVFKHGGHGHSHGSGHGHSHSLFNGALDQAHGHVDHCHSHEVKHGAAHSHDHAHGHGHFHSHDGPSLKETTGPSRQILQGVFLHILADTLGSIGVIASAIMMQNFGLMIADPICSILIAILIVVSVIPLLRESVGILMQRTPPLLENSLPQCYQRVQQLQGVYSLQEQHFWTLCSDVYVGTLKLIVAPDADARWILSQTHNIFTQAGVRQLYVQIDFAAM
UniProt Q96BZ9, sequence (Q96BZ9 whole entry, looked up): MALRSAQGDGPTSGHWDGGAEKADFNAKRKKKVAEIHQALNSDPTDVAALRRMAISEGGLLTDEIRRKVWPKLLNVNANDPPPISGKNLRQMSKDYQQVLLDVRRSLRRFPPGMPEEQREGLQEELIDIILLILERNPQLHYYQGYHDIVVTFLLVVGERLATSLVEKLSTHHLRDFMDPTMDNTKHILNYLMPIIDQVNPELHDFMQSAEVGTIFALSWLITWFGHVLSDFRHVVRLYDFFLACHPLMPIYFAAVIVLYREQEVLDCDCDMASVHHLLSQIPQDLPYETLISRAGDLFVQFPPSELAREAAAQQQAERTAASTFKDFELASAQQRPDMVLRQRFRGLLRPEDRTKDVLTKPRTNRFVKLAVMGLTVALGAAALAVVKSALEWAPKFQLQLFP
UniProt Q9NUY8, sequence (Q9NUY8 whole entry, looked up): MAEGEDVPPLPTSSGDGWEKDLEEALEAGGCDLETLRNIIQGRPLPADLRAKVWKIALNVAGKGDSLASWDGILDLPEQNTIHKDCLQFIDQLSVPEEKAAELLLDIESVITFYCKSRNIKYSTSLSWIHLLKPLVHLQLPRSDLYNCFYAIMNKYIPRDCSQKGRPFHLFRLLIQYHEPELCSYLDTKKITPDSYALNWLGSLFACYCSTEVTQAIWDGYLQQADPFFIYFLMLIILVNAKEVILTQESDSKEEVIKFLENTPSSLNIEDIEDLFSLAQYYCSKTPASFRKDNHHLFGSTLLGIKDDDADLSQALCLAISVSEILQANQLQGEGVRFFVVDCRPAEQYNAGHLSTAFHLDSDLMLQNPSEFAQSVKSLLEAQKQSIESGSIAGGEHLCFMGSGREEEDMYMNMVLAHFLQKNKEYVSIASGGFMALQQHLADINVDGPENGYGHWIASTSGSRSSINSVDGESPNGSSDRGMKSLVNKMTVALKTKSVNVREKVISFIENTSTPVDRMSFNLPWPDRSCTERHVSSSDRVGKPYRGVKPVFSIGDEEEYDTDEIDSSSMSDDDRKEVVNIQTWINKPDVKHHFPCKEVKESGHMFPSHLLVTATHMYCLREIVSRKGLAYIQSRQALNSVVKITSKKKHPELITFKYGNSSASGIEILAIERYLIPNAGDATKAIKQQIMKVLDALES
UniProt P08240, sequence (P08240 whole entry, looked up): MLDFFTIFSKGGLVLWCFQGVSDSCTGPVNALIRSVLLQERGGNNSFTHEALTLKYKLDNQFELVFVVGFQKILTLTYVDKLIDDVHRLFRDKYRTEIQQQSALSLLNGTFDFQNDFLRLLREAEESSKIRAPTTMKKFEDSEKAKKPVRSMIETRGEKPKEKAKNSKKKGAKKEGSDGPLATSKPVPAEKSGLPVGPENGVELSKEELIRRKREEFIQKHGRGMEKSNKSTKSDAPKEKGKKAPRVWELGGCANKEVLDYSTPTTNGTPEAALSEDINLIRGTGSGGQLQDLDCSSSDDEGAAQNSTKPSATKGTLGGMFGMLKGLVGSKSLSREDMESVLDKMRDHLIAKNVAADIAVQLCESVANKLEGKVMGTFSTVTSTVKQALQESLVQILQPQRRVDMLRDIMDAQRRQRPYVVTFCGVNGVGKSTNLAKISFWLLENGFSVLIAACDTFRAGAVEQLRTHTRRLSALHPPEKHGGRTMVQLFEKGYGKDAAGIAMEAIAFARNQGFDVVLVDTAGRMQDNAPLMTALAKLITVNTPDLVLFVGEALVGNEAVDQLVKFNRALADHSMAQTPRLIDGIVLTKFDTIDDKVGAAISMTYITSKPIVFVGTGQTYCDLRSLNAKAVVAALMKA
UniProt Q8WXA9, sequence (Q8WXA9 whole entry, looked up): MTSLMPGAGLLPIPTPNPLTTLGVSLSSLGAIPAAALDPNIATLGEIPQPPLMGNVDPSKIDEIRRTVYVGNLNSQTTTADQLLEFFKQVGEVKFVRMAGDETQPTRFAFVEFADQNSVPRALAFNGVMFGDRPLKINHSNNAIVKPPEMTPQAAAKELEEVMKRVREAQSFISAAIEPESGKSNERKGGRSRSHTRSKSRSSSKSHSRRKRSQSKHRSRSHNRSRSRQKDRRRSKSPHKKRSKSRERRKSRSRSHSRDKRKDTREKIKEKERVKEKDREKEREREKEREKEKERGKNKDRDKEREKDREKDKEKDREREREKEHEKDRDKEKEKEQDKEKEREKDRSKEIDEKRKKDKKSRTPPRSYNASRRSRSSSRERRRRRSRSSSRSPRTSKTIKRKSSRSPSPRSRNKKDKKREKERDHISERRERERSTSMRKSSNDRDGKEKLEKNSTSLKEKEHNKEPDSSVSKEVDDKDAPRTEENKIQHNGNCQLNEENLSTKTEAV
UniProt Q9H4L7, sequence (Q9H4L7 whole entry, looked up): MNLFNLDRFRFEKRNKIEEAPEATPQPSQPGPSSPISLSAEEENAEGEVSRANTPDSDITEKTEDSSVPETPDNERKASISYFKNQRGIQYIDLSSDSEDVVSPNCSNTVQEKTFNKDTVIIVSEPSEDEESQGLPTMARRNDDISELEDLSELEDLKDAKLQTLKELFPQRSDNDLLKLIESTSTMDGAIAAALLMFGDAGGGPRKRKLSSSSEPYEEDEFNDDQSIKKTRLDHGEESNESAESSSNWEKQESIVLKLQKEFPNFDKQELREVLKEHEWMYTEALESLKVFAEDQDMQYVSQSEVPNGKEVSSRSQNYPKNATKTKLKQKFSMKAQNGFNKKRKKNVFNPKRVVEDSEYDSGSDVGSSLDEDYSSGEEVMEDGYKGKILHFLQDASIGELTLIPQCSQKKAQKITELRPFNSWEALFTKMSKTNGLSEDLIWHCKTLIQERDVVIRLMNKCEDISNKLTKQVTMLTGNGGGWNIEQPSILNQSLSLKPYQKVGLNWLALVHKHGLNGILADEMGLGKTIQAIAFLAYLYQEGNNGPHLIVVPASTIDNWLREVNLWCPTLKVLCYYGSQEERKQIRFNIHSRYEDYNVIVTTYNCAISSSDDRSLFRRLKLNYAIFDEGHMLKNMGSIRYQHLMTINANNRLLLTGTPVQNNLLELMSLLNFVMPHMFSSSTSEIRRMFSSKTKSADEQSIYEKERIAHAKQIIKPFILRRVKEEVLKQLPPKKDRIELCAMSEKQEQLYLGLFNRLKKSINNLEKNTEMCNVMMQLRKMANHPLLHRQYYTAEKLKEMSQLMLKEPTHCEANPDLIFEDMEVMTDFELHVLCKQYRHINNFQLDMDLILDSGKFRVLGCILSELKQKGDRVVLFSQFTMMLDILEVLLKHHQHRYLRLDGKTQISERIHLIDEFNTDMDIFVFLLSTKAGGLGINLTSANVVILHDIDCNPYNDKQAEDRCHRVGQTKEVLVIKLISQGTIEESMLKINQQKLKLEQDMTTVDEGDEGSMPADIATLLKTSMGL
UniProt Q16594, sequence (Q16594 whole entry, looked up): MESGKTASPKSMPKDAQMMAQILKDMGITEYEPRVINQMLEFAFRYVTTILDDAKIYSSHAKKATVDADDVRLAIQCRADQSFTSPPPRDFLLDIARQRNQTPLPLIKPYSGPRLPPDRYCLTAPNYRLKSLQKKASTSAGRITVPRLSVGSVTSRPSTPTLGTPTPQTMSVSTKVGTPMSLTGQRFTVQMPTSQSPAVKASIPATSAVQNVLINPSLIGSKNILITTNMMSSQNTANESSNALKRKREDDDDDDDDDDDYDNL
UniProt Q86VP1, sequence (Q86VP1 whole entry, looked up): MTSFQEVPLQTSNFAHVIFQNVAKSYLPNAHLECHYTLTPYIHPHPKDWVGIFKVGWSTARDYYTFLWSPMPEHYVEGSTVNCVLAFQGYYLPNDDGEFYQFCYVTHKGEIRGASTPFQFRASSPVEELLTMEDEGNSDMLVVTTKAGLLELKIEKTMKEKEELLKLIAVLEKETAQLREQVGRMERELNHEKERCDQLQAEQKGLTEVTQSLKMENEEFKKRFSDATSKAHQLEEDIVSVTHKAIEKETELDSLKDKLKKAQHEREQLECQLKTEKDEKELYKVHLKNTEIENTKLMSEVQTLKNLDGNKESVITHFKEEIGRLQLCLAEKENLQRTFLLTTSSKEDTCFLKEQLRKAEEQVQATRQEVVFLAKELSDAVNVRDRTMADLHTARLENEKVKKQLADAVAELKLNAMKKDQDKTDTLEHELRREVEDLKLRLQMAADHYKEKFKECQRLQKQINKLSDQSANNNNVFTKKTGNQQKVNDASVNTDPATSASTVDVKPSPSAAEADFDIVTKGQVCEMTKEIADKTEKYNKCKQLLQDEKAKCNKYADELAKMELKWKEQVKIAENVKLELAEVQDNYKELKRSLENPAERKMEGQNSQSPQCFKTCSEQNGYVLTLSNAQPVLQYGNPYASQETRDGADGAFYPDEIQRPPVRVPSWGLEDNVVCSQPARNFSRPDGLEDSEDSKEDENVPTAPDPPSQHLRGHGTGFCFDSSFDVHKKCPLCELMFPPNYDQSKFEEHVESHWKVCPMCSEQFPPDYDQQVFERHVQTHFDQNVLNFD
UniProt Q15526, sequence (Q15526 whole entry, looked up): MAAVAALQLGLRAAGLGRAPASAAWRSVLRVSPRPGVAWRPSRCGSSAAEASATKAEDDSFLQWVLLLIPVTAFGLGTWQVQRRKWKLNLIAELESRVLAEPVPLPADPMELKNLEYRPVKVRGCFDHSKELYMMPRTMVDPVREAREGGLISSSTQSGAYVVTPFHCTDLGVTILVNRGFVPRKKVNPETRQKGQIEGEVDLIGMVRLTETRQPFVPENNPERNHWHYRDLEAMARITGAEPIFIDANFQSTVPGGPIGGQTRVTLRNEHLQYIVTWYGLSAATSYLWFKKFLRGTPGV

Row | Target | log2 fold change [1] | log2 fold change [2] | log2 fold change [3] | log2 fold change [4] | log2 fold change (Nexturastat A) | log2 fold change (vemurafenib) | log2 fold change [5] | log2 fold change [6] | log2 fold change (givinostat) | log2 fold change (barasertib)
1 | TBC1D23 (UniProt Q9NUY8) | 0.029 | -0.038 | 0.005 | 0.005 | -0.071 | 0.035 | 0.034 | -0.074 | 0.006 | 0.041
2 | SMARCE1 (UniProt Q969G3) | -0.025 | -0.058 | -0.003 | 0.074 | 0.121 | -0.123 | 0.085 | -0.522 | 0.028 | 0.042
3 | SRP68 (UniProt Q9UHB9) | 0.028 | -0.062 | 0 | 0.018 | 0.125 | 0.063 | 0.091 | 0.064 | 0.075 | 0.078
4 | TBC1D20 isoform 3 (UniProt Q96BZ9) | -0.048 | 0.04 | 0.128 | 0.037 | 0 | 0.083 | 0.166 | -0.14 | 0.076 | 0.034
5 | SNRPD3 (UniProt P62318) | -0.03 | 0.031 | -0.048 | -0.079 | -0.023 | -0.015 | -0.102 | -0.126 | 0 | -0.039
6 | THADA (UniProt Q6YHU6) | 0.03 | -0.038 | 0.019 | -0.01 | -0.021 | 0.038 | 0.06 | 0.039 | -0.006 | 0.07
7 | SLC25A38 (UniProt Q96DW6) | 0.075 | -0.011 | -0.047 | 0.076 | -0.012 | -0.059 | -0.019 | -0.145 | -0.004 | 0.014
8 | SLK isoform 2 (UniProt Q9H2G2) | -0.078 | -0.07 | 0.051 | 0.02 | -0.007 | 0.03 | 0.092 | 0.026 | 0 | 0.047
9 | SQSTM1 (UniProt Q13501) | 0.04 | -0.065 | -0.054 | -0.012 | 0.102 | 0.064 | 0.047 | 0.103 | -0.027 | 0.032
10 | SPTBN1 (UniProt Q01082) | 0.018 | 0.02 | 0.004 | -0.036 | 0.088 | 0.058 | 0.006 | 0.051 | 0.049 | 0.019
11 | SMARCAD1 isoform 2 (UniProt Q9H4L7) | 0.028 | -0.072 | -0.026 | 0.064 | -0.028 | 0.192 | 0.101 | 0.035 | 0.127 | 0.089
12 | TIMM13 (UniProt Q9Y5L4) | 0.086 | -0.048 | 0.03 | 0.143 | -0.19 | 0.072 | 0.015 | 0.085 | 0.089 | -0.035
13 | TLK1 (UniProt Q9UKI8) | 0.062 | -0.009 | 0.018 | 0.011 | 0.012 | 0.008 | 0.019 | -0.053 | 0.078 | 0.079
14 | SURF1 (UniProt Q15526) | 0.045 | -0.008 | -0.019 | 0.087 | -0.033 | 0.042 | 0.124 | -0.01 | -0.01 | 0.027
15 | SRSF3 (UniProt P84103) | -0.019 | 0.047 | -0.208 | -0.103 | 0.124 | -0.064 | -0.173 | 0.047 | -0.029 | -0.093
16 | SREK1 isoform 2 (UniProt Q8WXA9) | -0.335 | -0.083 | 0 | 0.045 | 0.108 | 0.019 | 0.096 | -0.069 | 0.062 | -0.057
17 | SLC30A7 (UniProt Q8NEW0) | -0.03 | 0.003 | 0.03 | -0.072 | -0.108 | 0.072 | -0.019 | -0.148 | 0.081 | 0.032
18 | STAT3 (UniProt P40763) | 0.012 | 0.001 | -0.009 | -0.008 | 0.005 | 0.101 | 0.102 | 0.017 | 0.089 | 0.064
19 | TAF9 (UniProt Q16594) | 0.125 | -0.007 | -0.092 | 0.018 | 0 | -0.017 | -0.097 | 0.02 | 0.019 | -0.019
20 | SPR (UniProt P35270) | 0.103 | -0.003 | 0.063 | -0.043 | -0.069 | -0.019 | 0.019 | 0.009 | -0.004 | -0.076
21 | SMAP2 (UniProt Q8WU79) | -0.033 | -0.063 | 0.016 | -0.054 | 0.029 | 0.058 | 0.055 | 0.043 | 0.04 | 0.052
22 | TAX1BP1 (UniProt Q86VP1) | 0.031 | -0.005 | -0.014 | -0.026 | -0.014 | -0.003 | 0.011 | -0.055 | -0.033 | -0.061
23 | SRPRA (UniProt P08240) | 0.089 | -0.06 | 0.018 | 0.047 | 0 | 0.038 | 0.069 | 0.001 | 0.018 | 0.04
24 | SLC35A1 (UniProt P78382) | -0.027 | 0 | -0.045 | 0.06 | -0.037 | 0.382 (active) | 0 | -0.07 | -0.024 | -0.05
25 | TIPRL (UniProt O75663) | 0.011 | -0.017 | 0.007 | 0.013 | -0.05 | 0.022 | 0.046 | 0.02 | 0.032 | -0.007
26 | TELO2 (UniProt Q9Y4R8) | 0.04 | -0.026 | 0.028 | -0.057 | 0.143 | 0.12 | 0.089 | 0.014 | 0.084 | 0.05
27 | STRN (UniProt O43815) | -0.019 | -0.046 | 0.019 | -0.024 | 0.001 | 0.073 | 0.035 | -0.038 | 0.002 | 0.045
28 | SLC27A4 (UniProt Q6P1M0) | -0.074 | -0.072 | 0.011 | -0.096 | -0.014 | -0.039 | -0.031 | -0.017 | 0.021 | 0.056
29 | SLC25A4 (UniProt P12235) | 0.041 | 0.029 | 0.073 | 0.017 | -0.228 (active) | -0.028 | -0.02 | -0.032 | -0.049 | -0.009
30 | TAOK1 (UniProt Q7L7X3) | -0.009 | 0.007 | -0.005 | -0.013 | 0.065 | 0.023 | 0.011 | -0.048 | 0.001 | 0.009
